Test [1] concerns the target RAC-alpha serine/threonine-protein kinase (Homo sapiens) (UniProt P31749). The note with it: at 0.1 µM.
Test [2] has the same target. The note with it: at 1 µM.
Test [3] concerns the target RAC-beta serine/threonine-protein kinase (Homo sapiens) (UniProt P31751). The note with it: at 0.1 µM.
Test [4] shares this target. Particulars: at 1 µM.
Test [5] concerns the target RAC-gamma serine/threonine-protein kinase (Homo sapiens) (UniProt Q9Y243). The note with it: at 0.1 µM.
Test [6] shares this target. The note with it: at 1 µM.
Test [7] has as its target G protein-coupled receptor kinase 6 (Homo sapiens) (UniProt P43250). The note with it: at 0.1 µM.
The target is the same in test [8]. Particulars: at 1 µM.
Test [9] deals with T1, Rhodopsin kinase GRK7 (Homo sapiens) (UniProt Q8WTQ7).
T1 sequence (whole entry): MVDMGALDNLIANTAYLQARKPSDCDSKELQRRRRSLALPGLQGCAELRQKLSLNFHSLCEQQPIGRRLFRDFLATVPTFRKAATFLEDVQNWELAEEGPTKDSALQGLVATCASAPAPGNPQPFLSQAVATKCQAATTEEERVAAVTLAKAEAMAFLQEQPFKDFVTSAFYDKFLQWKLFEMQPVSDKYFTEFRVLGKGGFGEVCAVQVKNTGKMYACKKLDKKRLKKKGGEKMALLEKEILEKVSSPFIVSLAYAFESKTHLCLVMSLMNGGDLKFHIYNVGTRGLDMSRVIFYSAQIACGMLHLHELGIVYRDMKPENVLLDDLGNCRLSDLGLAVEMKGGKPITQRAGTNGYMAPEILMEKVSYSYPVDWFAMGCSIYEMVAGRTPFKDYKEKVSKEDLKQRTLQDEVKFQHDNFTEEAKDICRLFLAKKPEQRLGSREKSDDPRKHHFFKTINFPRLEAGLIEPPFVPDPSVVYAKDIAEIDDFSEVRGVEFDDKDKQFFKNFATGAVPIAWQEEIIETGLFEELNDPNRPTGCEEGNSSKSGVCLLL
The note with it: at 0.1 µM.

Test [10] has as its target T1, Rhodopsin kinase GRK7 (Homo sapiens). The note with it: at 1 µM.
Test [11] deals with Serine/threonine-protein kinase MRCK alpha (Homo sapiens) (UniProt Q5VT25). The note with it: at 0.1 µM.
For test [12] the target is unchanged. The note with it: at 1 µM.
Test [13] has as its target Serine/threonine-protein kinase MRCK beta (Homo sapiens) (UniProt Q9Y5S2). Particulars: at 0.1 µM.
Test [14] has the same target. The note with it: at 1 µM.
The target in test [15] is Ribosomal protein S6 kinase alpha-5 (Homo sapiens) (UniProt O75582). The note with it: at 0.1 µM.
The target is the same in test [16]. The note with it: at 1 µM.
Test [17] has as its target Ribosomal protein S6 kinase alpha-4 (Homo sapiens) (UniProt O75676). The note with it: at 0.1 µM.
For test [18] the target is unchanged. Particulars: at 1 µM.
The target in test [19] is Ribosomal protein S6 kinase beta-1 (Homo sapiens) (UniProt P23443). Particulars: at 0.1 µM.
Test [20] shares this target. The note with it: at 1 µM.

Experimental findings from ChEMBL document CHEMBL1961873, “Compounds: GSK PKIS; Assays: Nanosyn kinase panel” (2012) are described below.

Sequence of Ribosomal protein S6 kinase beta-1 (Homo sapiens) (P23443 whole entry, looked up): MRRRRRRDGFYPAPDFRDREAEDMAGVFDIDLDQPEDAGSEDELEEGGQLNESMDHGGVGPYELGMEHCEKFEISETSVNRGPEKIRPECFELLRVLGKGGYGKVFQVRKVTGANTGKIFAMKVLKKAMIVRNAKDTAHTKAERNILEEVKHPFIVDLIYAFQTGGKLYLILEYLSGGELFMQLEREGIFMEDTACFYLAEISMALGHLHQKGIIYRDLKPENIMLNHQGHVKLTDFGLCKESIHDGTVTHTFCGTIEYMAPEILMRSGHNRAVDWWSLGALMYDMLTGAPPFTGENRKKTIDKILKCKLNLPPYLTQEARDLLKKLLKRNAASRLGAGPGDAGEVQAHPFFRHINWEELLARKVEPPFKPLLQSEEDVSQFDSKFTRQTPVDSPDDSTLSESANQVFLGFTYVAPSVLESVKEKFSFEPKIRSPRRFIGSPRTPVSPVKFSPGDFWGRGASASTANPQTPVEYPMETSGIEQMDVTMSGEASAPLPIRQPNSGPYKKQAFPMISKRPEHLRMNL
Sequence of RAC-beta serine/threonine-protein kinase (Homo sapiens) (P31751 whole entry): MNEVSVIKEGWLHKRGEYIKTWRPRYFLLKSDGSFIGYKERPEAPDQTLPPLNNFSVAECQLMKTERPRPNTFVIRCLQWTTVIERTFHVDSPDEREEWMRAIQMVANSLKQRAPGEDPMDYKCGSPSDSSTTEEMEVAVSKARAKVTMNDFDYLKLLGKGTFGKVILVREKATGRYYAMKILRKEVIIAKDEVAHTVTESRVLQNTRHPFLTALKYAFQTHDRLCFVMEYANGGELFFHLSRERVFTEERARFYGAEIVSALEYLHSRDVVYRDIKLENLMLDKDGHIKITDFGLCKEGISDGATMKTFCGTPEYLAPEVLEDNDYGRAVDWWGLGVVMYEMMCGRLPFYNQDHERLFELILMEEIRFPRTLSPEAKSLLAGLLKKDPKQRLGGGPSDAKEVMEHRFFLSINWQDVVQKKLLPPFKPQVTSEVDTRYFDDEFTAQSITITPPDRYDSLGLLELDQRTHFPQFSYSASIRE
Sequence of RAC-alpha serine/threonine-protein kinase (Homo sapiens) (P31749 whole entry): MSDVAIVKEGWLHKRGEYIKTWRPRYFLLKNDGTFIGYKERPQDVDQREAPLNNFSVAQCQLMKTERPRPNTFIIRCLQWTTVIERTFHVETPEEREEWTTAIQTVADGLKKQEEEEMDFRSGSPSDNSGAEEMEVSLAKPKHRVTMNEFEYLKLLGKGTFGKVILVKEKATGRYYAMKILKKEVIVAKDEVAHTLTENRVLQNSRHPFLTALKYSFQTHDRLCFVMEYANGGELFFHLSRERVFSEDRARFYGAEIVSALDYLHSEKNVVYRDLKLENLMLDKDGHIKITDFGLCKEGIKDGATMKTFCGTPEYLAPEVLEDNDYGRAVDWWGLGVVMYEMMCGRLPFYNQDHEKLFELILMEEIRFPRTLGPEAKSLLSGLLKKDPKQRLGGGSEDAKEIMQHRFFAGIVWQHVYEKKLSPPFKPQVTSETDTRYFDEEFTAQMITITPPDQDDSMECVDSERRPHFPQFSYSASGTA
Sequence of Serine/threonine-protein kinase MRCK beta (Homo sapiens) (Q9Y5S2 whole entry): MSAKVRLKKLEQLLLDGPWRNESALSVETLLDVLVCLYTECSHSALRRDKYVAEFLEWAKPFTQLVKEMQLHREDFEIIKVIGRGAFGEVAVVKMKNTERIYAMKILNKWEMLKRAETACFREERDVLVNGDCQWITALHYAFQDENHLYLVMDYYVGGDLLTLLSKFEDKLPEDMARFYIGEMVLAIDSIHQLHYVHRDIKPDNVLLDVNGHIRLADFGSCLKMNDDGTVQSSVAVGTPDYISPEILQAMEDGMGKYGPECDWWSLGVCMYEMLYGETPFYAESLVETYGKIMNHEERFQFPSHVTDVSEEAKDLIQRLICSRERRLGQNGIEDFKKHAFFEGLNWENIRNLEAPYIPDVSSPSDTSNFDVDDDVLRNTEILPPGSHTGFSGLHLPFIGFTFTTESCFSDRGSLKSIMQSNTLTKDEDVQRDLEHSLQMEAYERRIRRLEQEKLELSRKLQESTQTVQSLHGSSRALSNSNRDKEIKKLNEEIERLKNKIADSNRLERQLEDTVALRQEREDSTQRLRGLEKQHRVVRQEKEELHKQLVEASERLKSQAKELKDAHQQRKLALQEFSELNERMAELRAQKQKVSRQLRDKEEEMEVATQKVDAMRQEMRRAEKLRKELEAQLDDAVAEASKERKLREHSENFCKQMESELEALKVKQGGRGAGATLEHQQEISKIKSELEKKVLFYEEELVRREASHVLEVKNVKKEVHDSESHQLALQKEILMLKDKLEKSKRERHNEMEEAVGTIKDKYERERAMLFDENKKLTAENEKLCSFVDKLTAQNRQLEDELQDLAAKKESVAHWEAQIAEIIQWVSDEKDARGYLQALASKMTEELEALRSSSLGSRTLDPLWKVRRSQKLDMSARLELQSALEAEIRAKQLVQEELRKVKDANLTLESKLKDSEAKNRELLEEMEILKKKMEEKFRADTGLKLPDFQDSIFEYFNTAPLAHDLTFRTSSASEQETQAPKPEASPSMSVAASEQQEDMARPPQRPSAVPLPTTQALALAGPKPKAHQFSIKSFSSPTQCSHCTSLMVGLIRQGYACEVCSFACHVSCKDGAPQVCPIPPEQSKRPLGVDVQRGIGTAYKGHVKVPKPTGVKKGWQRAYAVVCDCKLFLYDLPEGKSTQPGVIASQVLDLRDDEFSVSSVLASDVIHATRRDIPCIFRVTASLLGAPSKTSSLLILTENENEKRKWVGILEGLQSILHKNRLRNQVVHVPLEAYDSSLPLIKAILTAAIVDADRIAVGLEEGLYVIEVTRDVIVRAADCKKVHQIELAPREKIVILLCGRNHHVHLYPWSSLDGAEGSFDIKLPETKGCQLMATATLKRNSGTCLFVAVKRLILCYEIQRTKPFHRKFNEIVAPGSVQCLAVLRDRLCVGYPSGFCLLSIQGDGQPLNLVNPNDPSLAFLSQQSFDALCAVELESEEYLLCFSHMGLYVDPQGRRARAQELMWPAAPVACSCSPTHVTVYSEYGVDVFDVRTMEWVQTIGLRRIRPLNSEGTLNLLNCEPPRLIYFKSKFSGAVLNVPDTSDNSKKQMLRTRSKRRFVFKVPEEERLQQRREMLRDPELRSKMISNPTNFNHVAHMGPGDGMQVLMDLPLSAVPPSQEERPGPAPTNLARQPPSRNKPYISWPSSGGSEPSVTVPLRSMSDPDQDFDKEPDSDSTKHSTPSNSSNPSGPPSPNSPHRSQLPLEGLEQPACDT
Sequence of Ribosomal protein S6 kinase alpha-5 (Homo sapiens) (O75582 whole entry, looked up): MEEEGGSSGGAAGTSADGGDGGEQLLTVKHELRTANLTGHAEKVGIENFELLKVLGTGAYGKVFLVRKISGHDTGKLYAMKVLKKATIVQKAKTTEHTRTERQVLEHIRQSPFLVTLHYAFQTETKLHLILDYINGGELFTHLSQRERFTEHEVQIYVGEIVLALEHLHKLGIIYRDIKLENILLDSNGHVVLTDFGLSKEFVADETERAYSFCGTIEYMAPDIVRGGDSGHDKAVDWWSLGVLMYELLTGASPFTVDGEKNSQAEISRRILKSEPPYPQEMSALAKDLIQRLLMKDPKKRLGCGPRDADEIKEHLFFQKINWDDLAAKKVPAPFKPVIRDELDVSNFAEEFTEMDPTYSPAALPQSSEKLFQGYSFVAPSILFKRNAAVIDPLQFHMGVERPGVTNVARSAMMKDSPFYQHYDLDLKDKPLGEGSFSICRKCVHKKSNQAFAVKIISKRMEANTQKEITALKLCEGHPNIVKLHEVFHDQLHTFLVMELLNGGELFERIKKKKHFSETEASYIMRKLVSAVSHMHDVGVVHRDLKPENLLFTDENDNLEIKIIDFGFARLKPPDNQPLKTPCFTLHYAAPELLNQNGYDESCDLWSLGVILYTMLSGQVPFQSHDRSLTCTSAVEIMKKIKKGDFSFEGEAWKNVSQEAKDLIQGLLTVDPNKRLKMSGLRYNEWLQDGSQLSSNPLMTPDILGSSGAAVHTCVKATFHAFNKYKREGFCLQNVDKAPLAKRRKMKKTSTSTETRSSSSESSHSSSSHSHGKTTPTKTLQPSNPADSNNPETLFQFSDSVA
Sequence of G protein-coupled receptor kinase 6 (Homo sapiens) (P43250 whole entry, looked up): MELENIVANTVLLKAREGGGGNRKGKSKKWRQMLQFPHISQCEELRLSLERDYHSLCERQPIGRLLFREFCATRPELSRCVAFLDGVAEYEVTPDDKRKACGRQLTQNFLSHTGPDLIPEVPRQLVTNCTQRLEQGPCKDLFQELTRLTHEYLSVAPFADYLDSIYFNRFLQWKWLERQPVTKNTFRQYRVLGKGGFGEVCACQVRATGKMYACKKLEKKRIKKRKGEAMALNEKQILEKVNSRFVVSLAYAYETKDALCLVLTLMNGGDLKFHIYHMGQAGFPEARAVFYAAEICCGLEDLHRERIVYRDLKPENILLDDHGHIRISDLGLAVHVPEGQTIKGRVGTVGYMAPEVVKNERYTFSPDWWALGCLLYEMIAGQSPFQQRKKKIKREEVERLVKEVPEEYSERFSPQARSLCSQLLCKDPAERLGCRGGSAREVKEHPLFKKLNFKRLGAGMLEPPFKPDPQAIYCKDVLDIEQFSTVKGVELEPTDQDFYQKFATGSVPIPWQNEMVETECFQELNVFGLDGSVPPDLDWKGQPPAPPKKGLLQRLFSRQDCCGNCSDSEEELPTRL
Sequence of RAC-gamma serine/threonine-protein kinase (Homo sapiens) (Q9Y243 whole entry): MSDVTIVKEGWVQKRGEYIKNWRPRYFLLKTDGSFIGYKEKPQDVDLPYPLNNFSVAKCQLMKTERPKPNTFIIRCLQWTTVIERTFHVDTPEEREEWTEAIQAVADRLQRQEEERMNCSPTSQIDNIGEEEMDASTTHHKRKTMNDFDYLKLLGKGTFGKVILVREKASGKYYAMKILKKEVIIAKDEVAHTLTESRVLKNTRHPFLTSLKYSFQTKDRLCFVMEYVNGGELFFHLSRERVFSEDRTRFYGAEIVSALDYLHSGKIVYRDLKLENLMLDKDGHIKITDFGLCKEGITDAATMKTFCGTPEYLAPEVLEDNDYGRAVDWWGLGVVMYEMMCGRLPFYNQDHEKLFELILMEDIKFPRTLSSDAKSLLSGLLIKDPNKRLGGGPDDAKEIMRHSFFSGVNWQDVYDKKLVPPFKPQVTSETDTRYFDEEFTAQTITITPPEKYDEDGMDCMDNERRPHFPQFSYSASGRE

For `CN(c1ccc(NC(=O)NCCN2CCOCC2)cc1)c1ccnc(Nc2ccc(CS(C)(=O)=O)cc2)n1`, the inhibition in [1] was 0.71%; in test [2], -0.42%; in test [3], 0.78%; in test [4] it was 0.37%; in [5], 0.73%; in test [6] it was 0.19%. For the same molecule, the inhibition in [7] is 4.41%; in test [8], 7.67%; in [9] it was 3.45%; in [10], 5.28%; in [11], -0.04%; in test [12], 2.59%. Besides, the inhibition came out at 0.01% in [13]; 0.6% in test [14]; 3.04% in test [15]; 3.65% in test [16]; 2.62% in test [17]; 3.19% in [18]. In addition, the inhibition in test [19] amounted to 1.53%; in [20] it was 1.23%.
As for `Fc1ccc(Nc2nccc(-c3c(-c4ccc(C(F)(F)F)cc4)nn4ncccc34)n2)cc1F`, the inhibition in test [1] was 1.15%; in test [2] it was 1.34%; in [3], 0.91%; in test [4] it was 1.4%; in test [5], 1.72%; in [6], 1.36%. Further, the inhibition in test [7] is 0.33%; in [8], -0.08%; in test [9], 2.15%; in [10], -0.32%; in [11] it was -0.28%; in [12] it was -1.12%. Besides, the inhibition is -0.35% in [13]; 1.04% in test [14]; 2.66% in test [15]; 2.7% in [16]; -0.61% in test [17]; 2% in [18]. Further, the inhibition stood at 1.31% in [19] and 0.33% in test [20].
Take `COc1cccc(-n2ncc3c(N/N=C/c4ccc(C(=O)NCCN(C)C)cc4)ncnc32)c1`: the inhibition in test [1] was 0.53%; in test [2] it was -4.74%; in test [3], 1.29%; in [4], -2.95%; in [5], 1.33%; in test [6], -1.17%. The inhibition in test [7] was -2.74%; in test [8], -7.47%; in test [9] it was 1.52%; in test [10], -8.73%; in test [11] it was 2.1%; in test [12], 7.78%. For the same molecule, the inhibition in test [13] stood at 2.49%; in [14] it was 8.24%; in test [15], 3.26%; in test [16] it was 8.01%; in test [17], 1.32%; in [18] it was 4.69%. Moreover, the inhibition came out at 4.61% in test [19] and 20.9% in test [20].
As to `Cc1c2ccc(N(C)c3ccnc(Nc4cccc(S(N)(=O)=O)c4)n3)cc2nn1C`, the inhibition in [1] was -2.15%; in [2], -4.81%; in test [3] it was -2.16%; in [4], -3.49%; in test [5], -0.07%; in test [6], -4.61%. Moreover, the inhibition is -0.96% in test [7]; 1.02% in test [8]; 3.31% in test [9]; 8.97% in test [10]; -0.27% in test [11]; 0.18% in test [12]. For the same molecule, the inhibition in [13] amounted to 0.8%; in [14], 0.18%; in test [15], 2.9%; in test [16], 1.29%; in test [17], 2.14%; in [18] it was 5.76%. Also, the inhibition in [19] worked out at 2.59%; in test [20] it was 2.64%.
For `FC(F)(F)CNc1nccc(-c2cnn3ncccc23)n1`, the inhibition is 0.05% in test [1]; 0.65% in test [2]; 1.43% in [3]; 0.42% in test [4]; 0.5% in test [5]; 1.33% in test [6]. The inhibition in test [7] is -2.66%; in test [8], -0.41%; in test [9] it was 3.21%; in test [10], 0.87%; in test [11], -2.84%; in test [12], -3.89%. For the same molecule, the inhibition was -0.09% in test [13]; -0.68% in test [14]; 1.98% in [15]; 1.09% in test [16]; 2.33% in test [17]; 1.58% in [18]. Moreover, the inhibition in test [19] was found to be 0.49%; in test [20], 0.86%.
For the molecule `CNC(=O)c1ncccc1Nc1nc(Nc2cc3c(cc2OC)CCCN3C(=O)CN(C)C)nc2[nH]ccc12`, the inhibition in test [1] came out at 1.11%; in [2] it was 1.38%; in test [3], 2.81%; in test [4], 2.14%; in test [5], 2.74%; in test [6], 1.71%. In addition, the inhibition in [7] is 14.5%; in test [8], 56.7%; in test [9], 16.9%; in test [10] it was 50.4%; in [11], -0.11%; in [12], 2.88%. The inhibition is 1.2% in test [13]; 2.41% in test [14]; 3.81% in test [15]; 3.98% in test [16]; 2.93% in [17]; 5.8% in [18]. Moreover, the values for the inhibition in test [19] and in test [20] were 2.79% and 3.62%, respectively.
`O=C(O[C@H]1CN[C@H](C#Cc2cc3ncnc(Nc4ccc5c(ccn5Cc5cc(F)ccc5F)c4)c3s2)C1)N1CCOCC1`: the inhibition turned out to be 0.34% in test [1]; 1.4% in test [2]; 1.89% in test [3]; 1.81% in [4]; 0.84% in test [5]; 0.51% in [6]. Further, the inhibition in test [7] was 3.43%; in test [8], 5.16%; in [9], 3.33%; in test [10] it was 3.94%; in test [11], -0.29%; in test [12], -1.5%. Besides, the inhibition was 1.19% in test [13]; 1.68% in test [14]; -1.77% in test [15]; -0.4% in [16]; 2.95% in test [17]; 4.34% in test [18]. Also, the inhibition in test [19] was found to be 1.82%; in [20] it was 1.74%.
